# In the library only some 6.8% were active in any assay of this set; here they are far more common.
# NADH coupling: blocks coupling enzymes of NAD/NADH assays; coupled PK/LDH NADH assays, four targets; IC50, µM (top dose mostly 10 µM); actives 0.02% (n = 65,000); AID 774;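 active = single-dose screening hits from any of four coupled enzyme assays that gave an IC50 when retested across doses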;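 note: the DPM-DC format reads NADH fluorescence rather than 340 nm absorbance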
# Fluor 339 460: intrinsic fluorescence of library compounds, ex339/em460 – biochemical, MLSMR library, data from DPM-DC assay, artefact control, profiling panel | compound autofluorescence, ex339/em460 nm, NADH buffer; active compounds read high; 1 = no-compound wells, NADH background | actives 5.5% (n = 65,000) | fluorescence fold increase at 10 µM;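 active = at 10 µM, mean starting fluorescence two-fold or more over control wells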;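 note: signal is the first read of a kinetic run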
# Abs 340nm: compounds absorbing at 340 nm. compound absorbance at 340 nm, fold over control. fold change at 10 µM. 65,000 tested, under 10 active;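 active = at 10 µM dose, initial 340 nm absorbance at least 2 fold that of control wells; inactive = change under 2 fold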;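 note: initial absorbance extrapolated from kinetic A340 decline of NADH oxidation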
# Spn PMK inh: S. pneumoniae PMK inhibition; purified PMK, PK/LDH-coupled NADH absorbance 340 nm; inhibition, % at 10 µM; actives 0.49% (n = 65,000);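 active = top-ranked compounds by inhibition in the single 10 µM screen, taking a fixed number of the strongest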
# Spn MK inh: blocks S. pneumoniae mevalonate kinase. purified MK, PK/LDH-coupled NADH absorbance 340 nm. inhibition, % at 10 µM. actives 0.48% (n = 65,000). AID 555;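 active = ranked among the strongest by inhibition in the single 10 µM screen, a fixed top-ranked set picked for dose follow-up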
# DPM-DC inhibit: blocks S. pneumoniae diphosphomevalonate decarboxylase. purified DPM-DC, PK/LDH coupled NADH fluorescence. calls only at 10 µM. actives 0.49% (n = 65,000). AID 556;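 active = the 320 compounds with the highest percent inhibition in the single-dose primary screen, excluding strongly autofluorescent ones, cut at about 32% in these data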;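 note: kinetic rate of NADH fluorescence loss reporting ADP formed by the decarboxylase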
# A number is an active result; 0 = inactive; - = no result given; + = active, no number; [ ] = dose if it differs, or a comment.
SMILES,NADH coupling,Fluor 339 460,Abs 340nm,Spn PMK inh,Spn MK inh,DPM-DC inhibit
COc1ccc(Cn2c(N)c(C(=O)NCc3ccco3)c3nc4ccccc4nc32)cc1,0,4.9,0,0,0,-
Cc1nc2c(c(C)nn2-c2ccccc2)c(C)c1CCC(=O)N1CCC2(CC1)OCCO2,0,3.6,0,0,0,0
COC(=O)c1cc(COc2cc(C)cc3oc(=O)c4c(c23)CCC4)c(C)o1,0,0,0,0,0,0
O=C(c1cc2c(s1)-c1ccccc1OC2)N1CCC2(CC1)OCCO2,0,5.1,0,0,0,-
CC1(C)CC2(CCO1)NCCN1C(=O)CSC12 (stereo unspecified),0,0,0,0,0,0
CCCCOCCCn1c(N)c(C(=O)OCCOC)c2nc3ccccc3nc21,0,2.3,0,0,0,-
O=c1c2ccccc2nc(N2CCCC2)n1-c1ccc(Cl)cc1,0,3.3,0,0,0,0
CC(C)(C)c1nc(N2CCN(C(=O)c3ccco3)CC2)c2nnn(Cc3ccccc3Cl)c2n1,0,0,0,0,0,0
O[C@@H]1CCCC[C@H]1N1CCC(c2ccccc2)CC1,0,0,0,0,0,0
CCCCCCOC(=O)c1ccccc1N,0,2.1,0,0,0,-
O=C(c1ccc2nc(-c3ccco3)c(-c3ccco3)nc2c1)N1CCC2(CC1)OCCO2,0,0,0,0,0,0
CP(C)(=O)CCC(=O)O,0,0,0,0,0,0
CCCCP(=O)(O)c1ccccc1,0,0,0,0,0,0
Cc1cc(OCC(=O)OC(C)C)c2c3c(c(=O)oc2c1)CCCC3,0,0,0,0,0,0
CCCNC(=O)c1c(N)n(CC2CCCO2)c2nc3ccccc3nc12 (stereo unspecified),0,3.9,0,0,0,-
Nc1c(C(=O)NCc2ccco2)c2nc3ccccc3nc2n1Cc1ccc(F)cc1,0,2.2,0,0,0,-
COC(=O)CC1=C(C(=O)OC)C2(C(=O)N(C)c3ccccc32)C(C#N)=C(N)O1 (stereo unspecified),0,0,0,0,0,0
CC(=O)OC1(Cc2ccccc2)CN2CCC1c1ccccc12 (stereo unspecified),0,0,0,0,0,0
COc1cc2[nH]c(=O)n(-c3ccccc3)c(=O)c2cc1OC,0,2.1,0,0,0,-
CC(C)OCCCNC(=O)c1c(N)n(CC2CCCO2)c2nc3ccccc3nc12 (stereo unspecified),0,3,0,0,0,-
COCCOC(=O)c1c(N)n(Cc2ccccc2)c2nc3ccccc3nc12,0,3.9,0,0,0,-
CCOC(=O)N(C)c1ccc(C(O)(C(=O)OCC)C(F)(F)F)cc1 (stereo unspecified),0,0,0,0,0,0
CN(C)[C@@H]1C(=O)C(C(N)=O)=C(O)[C@@]2(O)C(=O)C3=C(O)c4c(O)cccc4[C@@](C)(O)[C@H]3[C@H](O)[C@@H]12,125µM[fluoresces],0,0,0,0,+[fluoresces]
Cn1c(=O)cc(SCC(=O)N2CCC3(CC2)OCCO3)c2ccc(Cl)cc21,0,0,0,0,0,0
O=C(c1ccc2nc3ccc(Cl)cc3c(=O)n2c1)N1CCC2(CC1)OCCO2,0,3.3,0,0,0,-
SMILES,NADH coupling,Fluor 339 460,Abs 340nm,Spn PMK inh,Spn MK inh,DPM-DC inhibit
COc1cc2nc(CN3CC=C(c4ccccc4)CC3)[nH]c(=O)c2cc1OC,0,0,0,0,0,0
CCC(=O)N1c2ccc(S(=O)(=O)CCC(=O)N3CCC4(CC3)OCCO4)cc2CC1C (stereo unspecified),0,0,0,0,0,0
COc1cc2[nH]c(=O)n(-c3cccc(Cl)c3)c(=O)c2cc1OC,0,0,0,0,0,0
COC(=O)C(C)Oc1cc(C)cc2oc(=O)c3c(c12)CCCC3 (stereo unspecified),0,3.7,0,0,0,-
O=C(CSc1ccccc1)N1CCC2(CC1)OCCO2,0,0,0,0,0,0
NC(=O)OCCSc1nnc(-c2cccc(C(N)=S)c2)o1,0,0,0,0,0,0
CC(C)Cc1[nH]c(=O)c(C#N)c2c1CCC2,0,2.3,0,0,0,-
N#CC1=C(N)Oc2c(c(=O)oc3ccccc23)C1c1ccc(OC(=O)N2CCOCC2)cc1 (stereo unspecified),0,0,0,0,0,0
Cc1ccc(OCC(=O)N2CCN(CC3CC4C=CC3C4)CC2)cc1 (stereo unspecified),0,0,0,0,0,0
Cc1cccn2c(=O)c3cc(C(=O)N4CCC5(CC4)OCCO5)n(C)c3nc12,0,5,0,0,0,-
COCCCn1c(N)c(C(=O)NCCC(C)C)c2nc3ccccc3nc21,0,3.7,0,0,0,-
COc1ccccc1N1CCN(Cc2cccc(OC)c2O)CC1,0,0,0,0,0,0
CN(C)CCN=Cc1c(O)n(-c2cccc3ccccc23)c(=O)[nH]c1=O,0,0,0,0,0,0
O=C1C2CCCN2C(c2ccccc2)N1c1ccccn1 (stereo unspecified),0,0,0,0,0,0
Clc1ccc(COC(Cn2ccnc2)c2ccc(Cl)cc2Cl)c(Cl)c1 (stereo unspecified),0,0,0,0,0,0
CC(=O)N1CCC2(CC1)CC(=O)c1cc(OCC(=O)N3CCN(C)CC3)ccc1O2,0,5.1,0,0,0,-
Cc1nc2cc(-c3cccc(F)c3)nn2c(C)c1CCC(=O)N1CCC2(CC1)OCCO2,0,2.3,0,0,0,0
OCC12COC3c4ccccc4C(OC1)N32 (stereo unspecified),0,0,0,0,0,0
CC1=CC(=O)C2=C(C)CC(O)C3C(C)C(=O)OC3C12 (stereo unspecified),0,0,0,0,0,0
CCOC(=O)C(C)Oc1cc(C)cc2oc(=O)c3c(c12)CCCC3 (stereo unspecified),0,2.1,0,0,0,-
Cc1nc2c(-c3ccccc3)c(C)nn2c(C)c1CCC(=O)N1CCC2(CC1)OCCO2,0,0,0,0,0,0
CC(C)[C@H]1C(=O)N2CCC[C@H]2[C@]2(O)O[C@](NC(=O)[C@@H]3C=C4c5cccc6[nH]cc(c56)C[C@H]4N(C)C3)(C(C)C)C(=O)N12,0,2.4,0,0,0,0
COC(=O)C(C)Oc1cc(C)cc2oc(=O)c3c(c12)CCC3 (stereo unspecified),0,3.8,0,0,0,-
CC(C(=O)c1c[nH]c2ccccc12)N1CCc2ccccc2C1 (stereo unspecified),0,0,0,0,0,0
CC(=O)Nc1ccccc1OP1(=O)COc2ccccc2OC1,0,0,0,0,0,0
COc1ccc(CN2CCN(C(=O)Cc3ccccc3)CC2)c(OC)c1,0,0,0,0,52,0
Cn1c(C(=O)N2CCC3(CC2)OCCO3)cc2c(=O)n(C)c3ccccc3c21,0,0,0,0,0,0

# From PubChem
